Results as given in the supplement of paper PMC11732987, “Enantioselective OTUD7B fragment discovery through chemoproteomics screening and high-throughput optimisation” (Communications Chemistry, 2025).

Columns and labels:
Experiment in all cases: log2 ratio of Biotin-Ahx-Ub-VS probe labelling (fragment/DMSO); higher = less target engagement (more negative = stronger competition), active = hit call of the paper (q ≤ 0.05, log2 ratio ≤ -1)
Conditions in all cases: compound concentration: 200 uM; treatment time: 3 h
USP42 = target: T1, USP42 (UniProt Q9H9J4)
T1 sequence (whole entry): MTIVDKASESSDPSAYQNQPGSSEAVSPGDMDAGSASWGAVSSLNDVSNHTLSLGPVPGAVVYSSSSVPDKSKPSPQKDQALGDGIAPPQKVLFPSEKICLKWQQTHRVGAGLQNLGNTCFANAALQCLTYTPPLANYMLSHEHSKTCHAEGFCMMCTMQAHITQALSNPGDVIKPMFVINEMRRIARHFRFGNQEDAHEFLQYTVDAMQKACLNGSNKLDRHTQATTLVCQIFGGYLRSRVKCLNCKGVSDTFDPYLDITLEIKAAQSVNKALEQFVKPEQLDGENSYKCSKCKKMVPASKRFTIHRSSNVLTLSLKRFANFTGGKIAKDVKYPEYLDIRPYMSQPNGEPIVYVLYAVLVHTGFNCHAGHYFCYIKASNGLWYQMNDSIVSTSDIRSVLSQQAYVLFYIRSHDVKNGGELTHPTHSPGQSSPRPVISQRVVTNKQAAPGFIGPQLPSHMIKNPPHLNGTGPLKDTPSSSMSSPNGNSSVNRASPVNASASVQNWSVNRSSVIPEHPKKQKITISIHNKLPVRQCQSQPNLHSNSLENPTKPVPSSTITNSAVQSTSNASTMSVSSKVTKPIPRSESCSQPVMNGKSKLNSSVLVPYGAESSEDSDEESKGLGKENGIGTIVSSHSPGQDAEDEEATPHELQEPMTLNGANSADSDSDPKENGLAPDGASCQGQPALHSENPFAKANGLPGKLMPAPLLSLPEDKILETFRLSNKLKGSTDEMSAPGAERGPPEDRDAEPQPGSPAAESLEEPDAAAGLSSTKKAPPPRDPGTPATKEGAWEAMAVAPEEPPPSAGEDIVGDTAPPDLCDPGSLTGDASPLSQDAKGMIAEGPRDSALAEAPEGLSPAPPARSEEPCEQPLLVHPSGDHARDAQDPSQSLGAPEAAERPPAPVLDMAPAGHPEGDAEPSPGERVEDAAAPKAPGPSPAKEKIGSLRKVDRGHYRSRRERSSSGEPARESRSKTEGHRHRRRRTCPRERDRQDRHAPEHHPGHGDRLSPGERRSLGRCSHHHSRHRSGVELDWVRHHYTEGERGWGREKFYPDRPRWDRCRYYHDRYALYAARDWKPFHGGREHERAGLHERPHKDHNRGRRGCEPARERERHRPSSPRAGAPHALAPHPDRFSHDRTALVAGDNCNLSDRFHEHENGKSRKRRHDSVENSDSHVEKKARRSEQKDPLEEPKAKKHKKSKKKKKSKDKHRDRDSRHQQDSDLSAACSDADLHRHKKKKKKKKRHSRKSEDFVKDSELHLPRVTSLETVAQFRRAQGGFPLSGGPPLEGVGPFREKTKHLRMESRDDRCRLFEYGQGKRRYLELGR
Method in brief: (§1)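 Global-median-normalised Spectronaut label-free quantities were compared by unpaired t-test, and values are average log2 ratios of fragment over vehicle. Only proteins with ≥2 unique peptides were used. HEK293T lysate (495 µg per sample) was treated in triplicate with fragment at 200 µM or vehicle for 3 h and then with Biotin-Ahx-Ub-VS at 0.5 µM final for 1 h. Labelled DUBs were then NeutrAvidin-enriched, digested with LysC and trypsin, and run by diaPASEF LC-MS/MS.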

USP46 = USP46 (UniProt P62068)
USP46, sequence (P62068 whole entry): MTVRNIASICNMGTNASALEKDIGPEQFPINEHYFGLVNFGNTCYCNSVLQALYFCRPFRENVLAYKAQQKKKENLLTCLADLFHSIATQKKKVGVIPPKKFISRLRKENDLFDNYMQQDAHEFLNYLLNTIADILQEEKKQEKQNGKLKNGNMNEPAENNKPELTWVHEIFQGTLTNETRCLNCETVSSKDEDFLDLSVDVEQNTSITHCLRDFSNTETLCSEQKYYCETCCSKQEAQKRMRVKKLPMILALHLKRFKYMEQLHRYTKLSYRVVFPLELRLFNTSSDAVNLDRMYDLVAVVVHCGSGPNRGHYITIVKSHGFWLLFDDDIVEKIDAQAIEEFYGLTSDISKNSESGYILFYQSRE
Method in brief: as §1

USP47 = target: T2, USP47 (UniProt Q96K76)
T2 sequence (whole entry): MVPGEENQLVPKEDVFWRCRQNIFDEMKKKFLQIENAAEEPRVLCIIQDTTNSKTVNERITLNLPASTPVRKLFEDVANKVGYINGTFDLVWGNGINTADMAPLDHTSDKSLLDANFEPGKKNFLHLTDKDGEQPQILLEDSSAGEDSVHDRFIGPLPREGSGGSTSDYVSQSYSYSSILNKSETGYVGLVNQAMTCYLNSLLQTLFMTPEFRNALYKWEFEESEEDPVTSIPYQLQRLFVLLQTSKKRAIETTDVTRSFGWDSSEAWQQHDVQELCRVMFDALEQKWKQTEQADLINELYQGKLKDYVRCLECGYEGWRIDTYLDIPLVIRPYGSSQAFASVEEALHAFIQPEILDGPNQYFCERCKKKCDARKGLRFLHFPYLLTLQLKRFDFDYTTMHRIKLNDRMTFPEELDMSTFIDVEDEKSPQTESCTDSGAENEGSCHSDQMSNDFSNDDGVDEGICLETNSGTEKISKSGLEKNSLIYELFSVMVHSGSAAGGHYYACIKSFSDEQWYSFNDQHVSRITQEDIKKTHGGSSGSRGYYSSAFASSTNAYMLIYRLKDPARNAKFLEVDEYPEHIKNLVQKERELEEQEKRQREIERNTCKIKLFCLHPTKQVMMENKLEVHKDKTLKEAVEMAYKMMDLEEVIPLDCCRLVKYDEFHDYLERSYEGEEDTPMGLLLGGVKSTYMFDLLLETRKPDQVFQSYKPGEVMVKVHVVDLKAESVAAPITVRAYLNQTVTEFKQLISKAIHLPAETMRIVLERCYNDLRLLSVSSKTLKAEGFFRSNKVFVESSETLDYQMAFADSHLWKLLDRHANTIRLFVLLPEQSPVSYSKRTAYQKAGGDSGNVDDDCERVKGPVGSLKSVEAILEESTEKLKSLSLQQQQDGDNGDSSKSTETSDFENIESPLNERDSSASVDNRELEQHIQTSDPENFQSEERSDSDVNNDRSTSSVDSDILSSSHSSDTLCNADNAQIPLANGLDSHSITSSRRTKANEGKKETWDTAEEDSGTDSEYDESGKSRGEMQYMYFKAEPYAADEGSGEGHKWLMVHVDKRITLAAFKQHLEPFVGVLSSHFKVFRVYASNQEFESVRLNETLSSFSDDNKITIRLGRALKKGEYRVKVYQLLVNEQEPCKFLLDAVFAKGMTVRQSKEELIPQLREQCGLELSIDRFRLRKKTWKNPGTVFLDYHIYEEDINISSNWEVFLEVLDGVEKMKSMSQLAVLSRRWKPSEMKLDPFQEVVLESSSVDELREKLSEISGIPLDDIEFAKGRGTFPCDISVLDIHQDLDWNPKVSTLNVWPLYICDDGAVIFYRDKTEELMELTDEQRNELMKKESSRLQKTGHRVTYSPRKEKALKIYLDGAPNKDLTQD
Method in brief: as §1

USP48 = target: T3, USP48 (UniProt Q86UV5)
T3 sequence (whole entry): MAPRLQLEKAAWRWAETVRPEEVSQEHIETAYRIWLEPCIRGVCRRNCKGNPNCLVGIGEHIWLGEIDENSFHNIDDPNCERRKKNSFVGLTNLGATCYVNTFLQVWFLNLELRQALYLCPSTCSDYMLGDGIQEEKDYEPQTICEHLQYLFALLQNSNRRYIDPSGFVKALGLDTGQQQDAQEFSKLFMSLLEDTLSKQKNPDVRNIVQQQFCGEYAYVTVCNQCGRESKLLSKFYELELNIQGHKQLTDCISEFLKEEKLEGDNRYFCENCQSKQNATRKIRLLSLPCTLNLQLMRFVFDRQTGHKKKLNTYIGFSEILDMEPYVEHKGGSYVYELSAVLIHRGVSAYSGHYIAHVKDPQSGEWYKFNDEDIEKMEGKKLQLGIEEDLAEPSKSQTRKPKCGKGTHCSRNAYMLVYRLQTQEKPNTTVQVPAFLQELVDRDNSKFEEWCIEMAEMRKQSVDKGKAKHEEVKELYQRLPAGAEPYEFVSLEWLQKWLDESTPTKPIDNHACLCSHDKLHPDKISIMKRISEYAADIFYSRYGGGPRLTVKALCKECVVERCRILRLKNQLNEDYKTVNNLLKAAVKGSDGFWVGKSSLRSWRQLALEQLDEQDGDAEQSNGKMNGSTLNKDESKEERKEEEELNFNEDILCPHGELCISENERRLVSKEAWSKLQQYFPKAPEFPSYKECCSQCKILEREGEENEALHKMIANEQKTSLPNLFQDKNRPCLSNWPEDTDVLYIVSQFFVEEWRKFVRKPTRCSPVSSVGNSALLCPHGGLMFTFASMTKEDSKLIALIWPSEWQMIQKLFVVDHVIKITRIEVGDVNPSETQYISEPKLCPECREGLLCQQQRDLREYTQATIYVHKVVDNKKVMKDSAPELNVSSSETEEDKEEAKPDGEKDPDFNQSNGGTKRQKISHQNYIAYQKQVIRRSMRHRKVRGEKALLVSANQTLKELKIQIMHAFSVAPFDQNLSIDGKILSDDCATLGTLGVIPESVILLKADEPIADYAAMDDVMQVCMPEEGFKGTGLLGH
Method in brief: as §1

USP5 = target: T4, USP5 (UniProt P45974)
T4 sequence (whole entry): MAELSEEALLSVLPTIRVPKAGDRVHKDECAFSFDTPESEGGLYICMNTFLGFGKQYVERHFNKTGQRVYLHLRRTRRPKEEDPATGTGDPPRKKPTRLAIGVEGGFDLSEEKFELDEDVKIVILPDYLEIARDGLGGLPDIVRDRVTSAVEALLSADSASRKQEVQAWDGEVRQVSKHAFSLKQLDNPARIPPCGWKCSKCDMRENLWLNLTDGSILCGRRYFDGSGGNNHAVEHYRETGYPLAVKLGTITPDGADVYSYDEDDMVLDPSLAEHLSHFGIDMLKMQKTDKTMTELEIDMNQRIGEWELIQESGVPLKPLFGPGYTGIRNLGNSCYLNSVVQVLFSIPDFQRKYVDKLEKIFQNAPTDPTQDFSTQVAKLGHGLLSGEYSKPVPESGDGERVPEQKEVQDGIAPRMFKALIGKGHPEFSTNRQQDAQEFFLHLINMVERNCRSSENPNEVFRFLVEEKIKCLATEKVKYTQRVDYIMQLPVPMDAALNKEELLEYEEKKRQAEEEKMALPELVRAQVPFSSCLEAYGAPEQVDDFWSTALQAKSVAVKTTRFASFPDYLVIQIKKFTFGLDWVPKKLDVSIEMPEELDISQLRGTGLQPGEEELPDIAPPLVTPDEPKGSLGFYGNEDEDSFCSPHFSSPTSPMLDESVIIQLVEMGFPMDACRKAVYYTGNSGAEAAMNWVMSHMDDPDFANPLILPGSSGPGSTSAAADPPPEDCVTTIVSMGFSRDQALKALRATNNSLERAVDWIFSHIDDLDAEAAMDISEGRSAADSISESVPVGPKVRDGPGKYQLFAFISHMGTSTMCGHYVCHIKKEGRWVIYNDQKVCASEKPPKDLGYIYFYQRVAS
Method in brief: as §1

USP54 = USP54 (UniProt Q70EL1)
Method in brief: as §1

USP7 = USP7 (UniProt Q93009)
USP7, sequence (Q93009 whole entry, looked up): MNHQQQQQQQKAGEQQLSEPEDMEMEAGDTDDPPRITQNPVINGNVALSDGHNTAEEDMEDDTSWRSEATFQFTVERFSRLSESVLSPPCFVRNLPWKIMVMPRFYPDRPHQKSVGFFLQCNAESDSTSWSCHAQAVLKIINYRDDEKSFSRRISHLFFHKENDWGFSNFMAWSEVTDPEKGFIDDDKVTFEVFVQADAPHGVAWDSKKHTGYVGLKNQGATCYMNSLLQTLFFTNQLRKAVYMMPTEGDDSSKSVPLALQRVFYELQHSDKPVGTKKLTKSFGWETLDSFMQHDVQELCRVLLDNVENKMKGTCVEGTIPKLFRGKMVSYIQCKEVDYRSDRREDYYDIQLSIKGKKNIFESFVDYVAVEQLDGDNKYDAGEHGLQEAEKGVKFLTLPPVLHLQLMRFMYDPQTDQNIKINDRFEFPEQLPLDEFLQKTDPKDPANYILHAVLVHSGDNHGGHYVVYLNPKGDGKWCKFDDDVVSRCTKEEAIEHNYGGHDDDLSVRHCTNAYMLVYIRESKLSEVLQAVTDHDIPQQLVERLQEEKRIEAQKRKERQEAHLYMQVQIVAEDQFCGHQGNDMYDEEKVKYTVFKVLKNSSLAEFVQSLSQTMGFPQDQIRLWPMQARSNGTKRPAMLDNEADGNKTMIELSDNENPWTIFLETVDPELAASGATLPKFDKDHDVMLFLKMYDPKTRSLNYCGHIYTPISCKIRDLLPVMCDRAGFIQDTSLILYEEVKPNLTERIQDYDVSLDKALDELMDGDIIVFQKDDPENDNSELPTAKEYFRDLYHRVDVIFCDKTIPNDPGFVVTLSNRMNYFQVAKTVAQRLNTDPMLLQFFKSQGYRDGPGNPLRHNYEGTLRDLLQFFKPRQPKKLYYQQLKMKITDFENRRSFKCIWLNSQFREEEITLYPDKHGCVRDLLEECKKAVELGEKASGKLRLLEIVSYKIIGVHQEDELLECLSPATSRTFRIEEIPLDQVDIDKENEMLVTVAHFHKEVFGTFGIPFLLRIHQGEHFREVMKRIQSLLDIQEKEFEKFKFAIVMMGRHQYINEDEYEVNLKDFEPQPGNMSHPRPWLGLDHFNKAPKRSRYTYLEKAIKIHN
Method in brief: as §1

USP8 = target: T5, USP8 (UniProt P40818)
T5 sequence (whole entry): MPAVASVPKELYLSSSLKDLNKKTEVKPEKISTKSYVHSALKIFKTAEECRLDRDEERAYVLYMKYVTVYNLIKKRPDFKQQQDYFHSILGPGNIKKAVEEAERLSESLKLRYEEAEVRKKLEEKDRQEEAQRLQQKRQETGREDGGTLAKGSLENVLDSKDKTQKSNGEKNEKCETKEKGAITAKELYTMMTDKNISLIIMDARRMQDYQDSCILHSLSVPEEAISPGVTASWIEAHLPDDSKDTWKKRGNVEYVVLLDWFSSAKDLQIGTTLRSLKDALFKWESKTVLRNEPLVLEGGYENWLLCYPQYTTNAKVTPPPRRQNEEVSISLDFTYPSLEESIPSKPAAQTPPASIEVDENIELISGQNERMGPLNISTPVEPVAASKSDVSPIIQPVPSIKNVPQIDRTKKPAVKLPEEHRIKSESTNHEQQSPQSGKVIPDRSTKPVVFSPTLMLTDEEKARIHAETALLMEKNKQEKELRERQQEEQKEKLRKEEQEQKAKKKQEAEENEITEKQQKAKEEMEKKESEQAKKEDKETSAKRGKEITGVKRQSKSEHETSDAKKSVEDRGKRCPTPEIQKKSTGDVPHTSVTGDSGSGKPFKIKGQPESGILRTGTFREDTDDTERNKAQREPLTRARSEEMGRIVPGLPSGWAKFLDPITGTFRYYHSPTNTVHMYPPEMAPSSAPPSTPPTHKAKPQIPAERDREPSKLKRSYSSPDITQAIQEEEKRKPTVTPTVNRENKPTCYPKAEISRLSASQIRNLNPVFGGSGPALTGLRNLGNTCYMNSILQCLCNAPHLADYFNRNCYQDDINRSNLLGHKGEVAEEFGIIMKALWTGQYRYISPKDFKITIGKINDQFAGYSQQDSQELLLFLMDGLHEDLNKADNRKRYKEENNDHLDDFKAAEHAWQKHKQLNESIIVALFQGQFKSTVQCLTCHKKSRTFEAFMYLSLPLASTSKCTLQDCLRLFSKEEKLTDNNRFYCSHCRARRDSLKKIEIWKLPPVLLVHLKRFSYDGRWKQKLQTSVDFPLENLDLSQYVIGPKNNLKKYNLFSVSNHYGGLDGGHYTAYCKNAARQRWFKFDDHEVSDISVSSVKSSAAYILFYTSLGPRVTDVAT
Method in brief: as §1

USP9X = USP9X (UniProt Q93008)
USP9X, sequence (Q93008 whole entry): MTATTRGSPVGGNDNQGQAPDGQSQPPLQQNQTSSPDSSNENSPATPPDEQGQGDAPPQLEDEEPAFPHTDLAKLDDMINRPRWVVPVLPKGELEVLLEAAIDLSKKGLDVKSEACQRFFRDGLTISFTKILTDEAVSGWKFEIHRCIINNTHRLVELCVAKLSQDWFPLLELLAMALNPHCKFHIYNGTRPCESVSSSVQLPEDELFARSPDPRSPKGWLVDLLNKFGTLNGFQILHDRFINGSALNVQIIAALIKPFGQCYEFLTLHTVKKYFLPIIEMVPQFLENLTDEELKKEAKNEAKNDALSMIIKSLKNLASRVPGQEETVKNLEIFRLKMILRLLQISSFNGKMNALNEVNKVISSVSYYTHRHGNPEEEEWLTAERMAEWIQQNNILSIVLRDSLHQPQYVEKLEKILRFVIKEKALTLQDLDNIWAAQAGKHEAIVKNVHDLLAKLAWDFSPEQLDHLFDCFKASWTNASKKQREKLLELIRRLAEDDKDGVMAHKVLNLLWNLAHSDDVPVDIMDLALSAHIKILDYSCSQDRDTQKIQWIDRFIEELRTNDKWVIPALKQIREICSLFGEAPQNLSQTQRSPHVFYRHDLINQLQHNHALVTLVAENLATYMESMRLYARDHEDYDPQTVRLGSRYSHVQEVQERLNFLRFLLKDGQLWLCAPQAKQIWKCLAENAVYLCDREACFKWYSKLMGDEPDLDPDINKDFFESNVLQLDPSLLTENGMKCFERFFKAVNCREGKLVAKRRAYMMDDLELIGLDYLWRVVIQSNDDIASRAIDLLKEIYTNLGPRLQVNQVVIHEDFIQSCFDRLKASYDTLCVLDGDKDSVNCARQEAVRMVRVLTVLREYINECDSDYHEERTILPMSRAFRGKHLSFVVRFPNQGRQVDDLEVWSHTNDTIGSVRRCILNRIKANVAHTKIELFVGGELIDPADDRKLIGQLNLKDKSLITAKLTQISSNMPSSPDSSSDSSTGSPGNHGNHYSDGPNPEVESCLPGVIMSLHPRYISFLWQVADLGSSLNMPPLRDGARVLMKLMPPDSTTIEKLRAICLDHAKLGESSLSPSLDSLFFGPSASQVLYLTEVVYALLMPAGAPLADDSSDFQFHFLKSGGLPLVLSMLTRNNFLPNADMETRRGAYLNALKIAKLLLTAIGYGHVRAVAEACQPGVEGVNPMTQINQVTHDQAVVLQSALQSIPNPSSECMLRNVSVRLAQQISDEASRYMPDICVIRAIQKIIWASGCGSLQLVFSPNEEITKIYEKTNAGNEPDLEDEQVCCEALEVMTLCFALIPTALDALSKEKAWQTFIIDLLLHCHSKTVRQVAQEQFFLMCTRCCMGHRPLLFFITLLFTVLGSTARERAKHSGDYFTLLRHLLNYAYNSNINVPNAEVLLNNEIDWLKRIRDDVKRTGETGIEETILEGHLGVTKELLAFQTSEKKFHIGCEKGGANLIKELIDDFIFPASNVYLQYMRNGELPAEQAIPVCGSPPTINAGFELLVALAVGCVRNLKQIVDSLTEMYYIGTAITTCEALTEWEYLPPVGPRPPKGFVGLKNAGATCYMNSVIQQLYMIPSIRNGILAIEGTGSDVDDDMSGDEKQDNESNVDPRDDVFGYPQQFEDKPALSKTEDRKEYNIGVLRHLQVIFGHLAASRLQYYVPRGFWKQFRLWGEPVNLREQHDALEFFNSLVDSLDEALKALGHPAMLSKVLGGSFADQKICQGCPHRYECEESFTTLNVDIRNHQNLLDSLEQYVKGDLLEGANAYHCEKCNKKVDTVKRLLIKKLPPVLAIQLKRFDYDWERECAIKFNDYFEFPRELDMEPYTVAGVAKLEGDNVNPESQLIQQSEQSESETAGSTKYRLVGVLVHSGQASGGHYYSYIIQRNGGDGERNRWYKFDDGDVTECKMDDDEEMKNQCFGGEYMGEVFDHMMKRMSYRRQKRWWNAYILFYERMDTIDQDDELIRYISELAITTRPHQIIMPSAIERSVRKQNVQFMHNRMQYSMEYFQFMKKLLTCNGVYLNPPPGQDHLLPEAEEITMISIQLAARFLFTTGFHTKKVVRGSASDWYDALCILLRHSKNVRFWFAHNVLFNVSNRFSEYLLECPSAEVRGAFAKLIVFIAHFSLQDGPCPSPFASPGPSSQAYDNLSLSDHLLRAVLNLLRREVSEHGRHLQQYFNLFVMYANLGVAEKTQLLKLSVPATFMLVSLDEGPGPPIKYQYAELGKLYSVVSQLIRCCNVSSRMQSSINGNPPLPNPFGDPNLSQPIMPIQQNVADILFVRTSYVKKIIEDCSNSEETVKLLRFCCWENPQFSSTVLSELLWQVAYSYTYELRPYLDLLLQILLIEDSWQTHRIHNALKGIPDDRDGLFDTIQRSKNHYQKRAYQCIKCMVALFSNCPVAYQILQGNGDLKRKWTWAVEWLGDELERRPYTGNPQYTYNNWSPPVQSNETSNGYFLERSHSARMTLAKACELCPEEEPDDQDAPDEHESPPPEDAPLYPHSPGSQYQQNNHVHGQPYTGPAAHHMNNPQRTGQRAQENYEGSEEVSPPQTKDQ
Method in brief: as §1

UniProt O00487 = target: UniProt O00487
UniProt O00487, sequence (O00487 whole entry): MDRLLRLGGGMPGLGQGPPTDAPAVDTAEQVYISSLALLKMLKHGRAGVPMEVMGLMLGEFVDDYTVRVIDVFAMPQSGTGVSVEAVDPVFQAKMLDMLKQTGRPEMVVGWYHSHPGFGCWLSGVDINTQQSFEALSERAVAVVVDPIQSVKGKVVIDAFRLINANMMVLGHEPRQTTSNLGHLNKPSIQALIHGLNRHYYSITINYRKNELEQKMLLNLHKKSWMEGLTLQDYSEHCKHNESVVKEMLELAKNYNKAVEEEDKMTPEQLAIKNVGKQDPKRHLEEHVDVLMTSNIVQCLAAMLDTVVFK
Method in brief: as §1

Measured: log2 ratio of Biotin-Ahx-Ub-VS probe labelling

CN(CCc1ncc(Br)cn1)C(=O)CCl.Cl
inactive: USP42 0.325 | USP46 -0.136 | USP47 -0.331 | USP48 -0.46 | USP5 0.24 | USP54 0.619 | USP7 -0.266 | USP8 -0.602 | USP9X -0.319 | UniProt O00487 -0.0172
